What all share (settings): mRNA level, 48 h; actives raise or lower the signal
Read-out in test [1]: Fatty acid synthase (Homo sapiens) (UniProt P49327)
Description: LTEA_HepaRG_FASN: Life Technologies and Expression Analysis (LTEA) Assay for Fatty Acid Synthase (FASN) using HepaRG (AID 2283448).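 On AC50: differentiated human HepaRG liver cells in serum-free induction medium.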 Summed up: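 FASN expression changes, up or down relative to 0.5% DMSO, were measured by qRT-PCR in human HepaRG cells after 48 h treatment with chemicals at eight concentrations (half-log steps from 100 uM).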

Read-out in test [2]: Cyclin D2 (CCND2), CCND2 (gene 894)
The test can be described thus: LTEA_HepaRG_CCND2: Life Technologies and Expression Analysis (LTEA) Assay for Cyclin D2 (CCND2) using HepaRG (AID 2283449). Summed up: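 Read-out is CCND2 mRNA level measured by qRT-PCR in human HepaRG liver cells and normalised to three housekeeping genes. Chemicals were applied for 48 h at up to 100 uM, with gain or loss fitted relative to 0.5% DMSO.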

Read-out in test [3]: Cyclin Dependent Kinase Inhibitor 1A (CDKN1A), CDKN1A (gene 1026)
The test can be described thus: LTEA_HepaRG_CDKN1A: Life Technologies and Expression Analysis (LTEA) Assay for Cyclin Dependent Kinase Inhibitor 1A (CDKN1A) using HepaRG (AID 2283450). In outline:
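Expression quantified by Fluidigm qRT-PCR with ACTB, GAPDH and POLR2A normalization, fitted bidirectionally against 0.5% DMSO. Cells: HepaRG, plated 48 h then treated 48 h in serum-free induction medium, top concentration 100 uM with half-log dilutions.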

Read-out in test [4]: Cyclin D1 (CCND1), CCND1 (gene 595)
The test can be described thus: LTEA_HepaRG_CCND1: Life Technologies and Expression Analysis (LTEA) Assay for Cyclin D1 (CCND1) using HepaRG (AID 2283451).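 On AC50: differentiated human HepaRG liver cells in serum-free induction medium; TaqMan qRT-PCR transcript level normalised to ACTB GAPDH and POLR2A housekeeping genes.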 In outline:
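Expression of CCND1 was quantified by qRT-PCR on Fluidigm arrays using ACTB, GAPDH and POLR2A as reference genes. HepaRG cultures, plated 48 h beforehand, were dosed for 48 h at up to 100 uM (half-log, 8 points) in 0.5% DMSO.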

Read-out in test [5]: catalase (CAT), CAT (gene 847)
Description: LTEA_HepaRG_CAT: Life Technologies and Expression Analysis (LTEA) Assay for catalase (CAT) using HepaRG (AID 2283452). In outline:
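Expression of CAT was quantified by TaqMan qRT-PCR with ACTB/GAPDH/POLR2A normalization after 48 h chemical exposure of HepaRG. Eight-point half-log series, top 100 uM, in 0.5% DMSO; gain or loss fitted against vehicle.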

Read-out in test [6]: flavin-containing dimethylaniline monooxygenases 3 (FMO3), FMO3 (gene 2328)
Description: LTEA_HepaRG_FMO3: Life Technologies and Expression Analysis (LTEA) Assay for flavin-containing dimethylaniline monooxygenases 3 (FMO3) using HepaRG (AID 2283453).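 On AC50: differentiated human HepaRG liver cells in serum-free induction medium.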 In outline: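 Differentiated HepaRG cells in serum-free induction medium, exposed 48 h in duplicate to 8 half-log concentrations up to 100 uM in 0.5% DMSO. FMO3 mRNA by qRT-PCR, normalized to ACTB, GAPDH, POLR2A; bidirectional fit vs DMSO.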

Read-out in test [7]: Cytochrome P450 (CYP1A1), CYP1A1 (gene 1543)
Description: LTEA_HepaRG_CYP1A1: Life Technologies and Expression Analysis (LTEA) Assay for Cytochrome P450 (CYP1A1) using HepaRG (AID 2283454). In outline:
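CYP1A1 transcript levels measured by Fluidigm qRT-PCR against three housekeeping genes, 48 h after chemical dosing of human HepaRG cells (highest concentration 100 uM, half-log steps, 0.5% DMSO vehicle). Gain or loss of signal fitted relative to DMSO.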

Read-out in test [8]: CFLAR gene, CFLAR (gene 8837)
The test can be described thus: LTEA_HepaRG_CFLAR: Life Technologies and Expression Analysis (LTEA) Assay for CFLAR gene using HepaRG (AID 2283455). In outline: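 HepaRG, 48 h exposure, 8-pt conc-response (100 uM top, half-log), 0.5% DMSO vehicle, duplicates. CFLAR expression by qRT-PCR; ACTB/GAPDH/POLR2A normalization; gain or loss fit vs DMSO baseline.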

Read-out in test [9]: growth arrest and DNA damage 45 (GADD45A), GADD45A (gene 1647)
Description: LTEA_HepaRG_GADD45A: Life Technologies and Expression Analysis (LTEA) Assay for growth arrest and DNA damage 45 (GADD45A) using HepaRG (AID 2283458). Summed up:
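Cells plated and cultured 48 h, switched to serum-free induction medium, then dosed for 48 h (100 uM top, half-log dilutions, 0.5% DMSO). RNA was isolated and transcript measured by Fluidigm qRT-PCR.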

Read-out in test [10]: Forkhead box O3 (FOXO3), FOXO3 (gene 2309)
Description: LTEA_HepaRG_FOXO3: Life Technologies and Expression Analysis (LTEA) Assay for Forkhead box O3 (FOXO3) using HepaRG (AID 2283459). Summed up:
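HepaRG, 48 h post-dose; 8 conc., half-log from 100 uM, 0.5% DMSO, duplicates; serum-free induction medium. Readout: FOXO3 mRNA, TaqMan qRT-PCR, housekeeping-normalized. Bidirectional curve fit vs DMSO baseline.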

Read-out in test [11]: ABC Transporter (ABCB1), ABCB1 (gene 5243)
The test can be described thus: LTEA_HepaRG_ABCB1: Life Technologies and Expression Analysis (LTEA) Assay for ABC Transporter (ABCB1) using HepaRG (AID 2283460). In outline: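 Expression of ABCB1 was quantified by qRT-PCR against three housekeeping genes after human HepaRG cultures received test chemicals for 48 hours. Concentrations spanned eight half-log steps topping at 100 uM in 0.5% DMSO; gain or loss of signal was fitted relative to vehicle.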

Read-out in test [12]: growth arrest and DNA damage 45 (GADD45B), GADD45B (gene 4616)
Description: LTEA_HepaRG_GADD45B: Life Technologies and Expression Analysis (LTEA) Assay for growth arrest and DNA damage 45 (GADD45B) using HepaRG (AID 2283461). In outline:
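Transcript level quantified by Fluidigm TaqMan qRT-PCR with three housekeeping genes for normalization, analyzed for up- or down-regulation against 0.5% DMSO. HepaRG cultures dosed 48 h at eight half-log concentrations up to 100 uM, duplicates.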

Read-out in test [13]: ABC Transporter (ABCC3), ABCC3 (gene 8714)
The test can be described thus: LTEA_HepaRG_ABCC3: Life Technologies and Expression Analysis (LTEA) Assay for ABC Transporter (ABCC3) using HepaRG (AID 2283462). Summed up: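 Transcript level by TaqMan qRT-PCR, normalised to three housekeeping genes, fitted in both directions relative to vehicle. Chemicals tested in duplicate at eight half-log concentrations up to 100 uM for 48 h on HepaRG cells (0.5% DMSO).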

Read-out in test [14]: ABC Transporter (ABCB11), ABCB11 (gene 8647)
Description: LTEA_HepaRG_ABCB11: Life Technologies and Expression Analysis (LTEA) Assay for ABC Transporter (ABCB11) using HepaRG (AID 2283463). In outline:
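ABCB11 transcript levels are read by Fluidigm TaqMan qRT-PCR after 48 h chemical treatment of human HepaRG cells. Concentrations span 100 uM downward in half-log steps with 0.5% DMSO; gain or loss is fitted against DMSO controls.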

Read-out in test [15]: Broad substrate specificity ATP-binding cassette transporter ABCG2 (Homo sapiens) (UniProt Q9UNQ0)
The test can be described thus: LTEA_HepaRG_ABCG2: Life Technologies and Expression Analysis (LTEA) Assay for ABC Transporter (ABCG2) using HepaRG (AID 2283465). Summed up:
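Read-out is ABCG2 mRNA induction or loss quantified by qRT-PCR after 48 h chemical treatment of human HepaRG cells, normalized to three housekeeping genes. Concentrations reached 100 uM top in half-log steps; fitting was bidirectional against 0.5% DMSO.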

Read-out in test [16]: ATP-citrate lyase (ACLY), ACLY (gene 47)
Description: LTEA_HepaRG_ACLY: Life Technologies and Expression Analysis (LTEA) Assay for ATP-citrate lyase (ACLY) using HepaRG (AID 2283466). In outline:
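HepaRG, 48 h exposure, 8-pt half-log dilutions (top 100 uM), 0.5% DMSO. Readout: ACLY mRNA, TaqMan qRT-PCR, housekeeping-normalized (ACTB/GAPDH/POLR2A). Bidirectional curve fit vs DMSO.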

Read-out in test [17]: Peroxisomal acyl-coenzyme A oxidase 1 (ACOX1) gene, ACOX1 (gene 51)
The test can be described thus: LTEA_HepaRG_ACOX1: Life Technologies and Expression Analysis (LTEA) Assay for Peroxisomal acyl-coenzyme A oxidase 1 (ACOX1) gene using HepaRG (AID 2283467). Summed up:
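Measured by qRT-PCR against three housekeeping genes: ACOX1 transcript change in human HepaRG cells after 48 h dosing. Concentrations ran up to 100 uM in half-log steps. Curves were fitted bidirectionally relative to 0.5% DMSO.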

One may read the AC50 as the concentration at which the activity in the assay is half-maximal.

Active and inactive are the calls of the source. How the source made its calls: active means hit-call score of the fitted dose curve at least 0.9, where 1 is the maximum; inactive means score below 0.9.

Sequence of Broad substrate specificity ATP-binding cassette transporter ABCG2 (Homo sapiens) (Q9UNQ0 whole entry, looked up): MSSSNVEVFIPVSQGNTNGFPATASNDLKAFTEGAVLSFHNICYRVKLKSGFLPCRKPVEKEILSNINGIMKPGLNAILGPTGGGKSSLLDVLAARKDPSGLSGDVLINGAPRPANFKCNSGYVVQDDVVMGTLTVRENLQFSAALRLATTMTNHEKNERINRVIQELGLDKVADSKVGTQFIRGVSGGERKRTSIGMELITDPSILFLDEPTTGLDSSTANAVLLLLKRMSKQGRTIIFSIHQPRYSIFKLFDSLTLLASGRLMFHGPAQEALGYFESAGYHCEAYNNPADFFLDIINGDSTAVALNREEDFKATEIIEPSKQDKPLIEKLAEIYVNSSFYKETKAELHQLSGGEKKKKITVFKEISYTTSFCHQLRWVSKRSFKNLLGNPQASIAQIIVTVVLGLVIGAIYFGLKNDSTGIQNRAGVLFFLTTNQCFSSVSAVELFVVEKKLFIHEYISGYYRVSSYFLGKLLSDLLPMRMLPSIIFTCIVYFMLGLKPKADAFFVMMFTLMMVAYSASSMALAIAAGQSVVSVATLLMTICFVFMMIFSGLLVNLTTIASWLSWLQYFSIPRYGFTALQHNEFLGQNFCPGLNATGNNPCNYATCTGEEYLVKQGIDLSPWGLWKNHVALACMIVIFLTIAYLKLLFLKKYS
Sequence of Fatty acid synthase (Homo sapiens) (P49327 whole entry, looked up): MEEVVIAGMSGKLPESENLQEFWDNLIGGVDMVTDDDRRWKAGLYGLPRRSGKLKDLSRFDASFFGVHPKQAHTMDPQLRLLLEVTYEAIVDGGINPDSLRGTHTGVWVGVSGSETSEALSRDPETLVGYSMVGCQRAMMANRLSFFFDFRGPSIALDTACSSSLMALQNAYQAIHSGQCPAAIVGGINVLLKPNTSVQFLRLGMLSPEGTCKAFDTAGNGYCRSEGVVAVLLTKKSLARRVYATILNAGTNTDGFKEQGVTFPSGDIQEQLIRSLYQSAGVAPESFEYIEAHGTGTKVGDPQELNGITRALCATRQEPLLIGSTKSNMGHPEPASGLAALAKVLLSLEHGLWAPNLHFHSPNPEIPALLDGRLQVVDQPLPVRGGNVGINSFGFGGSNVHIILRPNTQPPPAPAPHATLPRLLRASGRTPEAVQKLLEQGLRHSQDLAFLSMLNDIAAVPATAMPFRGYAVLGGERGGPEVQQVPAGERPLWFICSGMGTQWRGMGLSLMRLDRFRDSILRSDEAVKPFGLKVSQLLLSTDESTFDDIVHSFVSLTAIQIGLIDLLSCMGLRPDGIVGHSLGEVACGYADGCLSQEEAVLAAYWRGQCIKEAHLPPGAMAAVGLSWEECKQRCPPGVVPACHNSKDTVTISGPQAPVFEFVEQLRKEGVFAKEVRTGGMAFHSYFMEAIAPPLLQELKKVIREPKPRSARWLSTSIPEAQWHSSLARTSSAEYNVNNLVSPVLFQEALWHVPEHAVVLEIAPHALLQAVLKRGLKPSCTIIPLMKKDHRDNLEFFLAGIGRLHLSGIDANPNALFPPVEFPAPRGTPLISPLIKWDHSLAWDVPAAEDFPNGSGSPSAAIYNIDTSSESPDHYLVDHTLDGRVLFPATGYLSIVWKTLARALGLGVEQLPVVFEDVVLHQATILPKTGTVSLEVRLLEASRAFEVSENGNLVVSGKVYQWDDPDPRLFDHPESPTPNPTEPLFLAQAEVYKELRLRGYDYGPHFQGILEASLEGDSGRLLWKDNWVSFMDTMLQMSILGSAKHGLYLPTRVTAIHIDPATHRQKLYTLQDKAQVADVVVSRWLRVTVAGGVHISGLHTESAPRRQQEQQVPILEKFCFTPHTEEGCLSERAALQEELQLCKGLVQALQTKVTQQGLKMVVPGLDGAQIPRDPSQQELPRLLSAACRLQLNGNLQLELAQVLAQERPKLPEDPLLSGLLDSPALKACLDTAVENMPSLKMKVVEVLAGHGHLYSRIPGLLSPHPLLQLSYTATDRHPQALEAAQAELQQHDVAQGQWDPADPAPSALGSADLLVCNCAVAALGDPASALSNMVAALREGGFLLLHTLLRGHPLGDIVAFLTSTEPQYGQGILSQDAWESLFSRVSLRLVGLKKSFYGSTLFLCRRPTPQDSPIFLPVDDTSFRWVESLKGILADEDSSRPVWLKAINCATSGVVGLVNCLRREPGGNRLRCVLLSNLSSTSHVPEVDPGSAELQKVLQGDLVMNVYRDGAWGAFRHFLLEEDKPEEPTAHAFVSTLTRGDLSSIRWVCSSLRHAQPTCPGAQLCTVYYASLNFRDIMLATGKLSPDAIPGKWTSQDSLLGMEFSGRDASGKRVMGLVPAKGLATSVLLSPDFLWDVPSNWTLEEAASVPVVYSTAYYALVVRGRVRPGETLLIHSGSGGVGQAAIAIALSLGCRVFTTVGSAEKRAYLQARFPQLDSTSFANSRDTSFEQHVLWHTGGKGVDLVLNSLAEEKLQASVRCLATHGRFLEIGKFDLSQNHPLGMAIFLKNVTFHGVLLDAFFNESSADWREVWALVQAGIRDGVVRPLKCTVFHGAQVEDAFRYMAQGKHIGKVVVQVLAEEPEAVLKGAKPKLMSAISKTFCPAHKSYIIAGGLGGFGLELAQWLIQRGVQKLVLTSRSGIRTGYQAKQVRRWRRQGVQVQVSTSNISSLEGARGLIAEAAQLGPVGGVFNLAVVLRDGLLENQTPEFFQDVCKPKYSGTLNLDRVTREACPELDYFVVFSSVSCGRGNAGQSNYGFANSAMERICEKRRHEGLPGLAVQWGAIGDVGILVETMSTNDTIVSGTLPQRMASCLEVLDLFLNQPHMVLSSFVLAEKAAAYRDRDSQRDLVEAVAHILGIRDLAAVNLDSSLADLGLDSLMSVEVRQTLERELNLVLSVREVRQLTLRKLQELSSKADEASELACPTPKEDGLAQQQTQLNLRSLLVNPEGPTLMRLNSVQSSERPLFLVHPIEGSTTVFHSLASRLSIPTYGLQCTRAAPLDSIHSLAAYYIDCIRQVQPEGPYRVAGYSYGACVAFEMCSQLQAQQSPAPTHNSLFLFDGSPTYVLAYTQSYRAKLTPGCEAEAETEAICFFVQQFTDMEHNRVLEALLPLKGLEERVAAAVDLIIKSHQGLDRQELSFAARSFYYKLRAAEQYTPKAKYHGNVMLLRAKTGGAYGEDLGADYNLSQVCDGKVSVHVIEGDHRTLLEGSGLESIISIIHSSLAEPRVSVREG

With `CCOP(=S)(OCC)SCSC(C)(C)C`, the call in test [1], in [2], in [3], in test [4], in test [5] and in [6] was inactive. Besides, the molecule was called inactive in test [7], in test [8], in [9], in test [10], in test [11] and in [12]. Also, the call in test [13], in test [15], in test [16] and in test [17] was inactive. In test [14], the AC50 is 18.6 µM (active).
In the case of `Oc1ccc(Cl)cc1Cl`, the call in [1], in test [2], in [4], in [5], in [6] and in test [7] was inactive. The molecule was called inactive in [8], in [9], in test [11], in test [12], in test [13] and in [14]. Further, the molecule was classed as inactive in [15], in test [16] and in [17].
Regarding `O=C(O)C(F)(F)C(F)(F)C(F)(F)C(F)(F)C(F)(F)C(F)(F)C(F)(F)C(F)(F)C(F)(F)F`, the AC50 in test [1] is 31.1 µM (active); in test [3], 16.8 µM (active); in [4], 12.6 µM (active); in test [5] it was 65.3 µM (active); in test [6], 35.3 µM (active); in test [8], 89.5 µM (active). Moreover, the AC50 in test [9] is 85.5 µM (active); in test [11], 85.1 µM (active); in test [13], 88.5 µM (active); in [14], 61 µM (active); in [16], 76.5 µM (active); in test [17], 78.4 µM (active). In addition, the result in [2], in test [7], in [10], in test [12] and in [15] was inactive.
Take `CCC(C)c1cc([N+](=O)[O-])cc([N+](=O)[O-])c1O` (configuration not stated): the AC50 in test [1] was 1.16 µM (active); in [3], 7.37 µM (active); in [4], 11.1 µM (active); in test [5], 1.38 µM (active); in test [6], 2.51 µM (active); in [7], 85.7 µM (active). Further, the AC50 is 1.5 µM (active) in [8]; 1.07 µM (active) in test [9]; 1.77 µM (active) in test [10]; 1.39 µM (active) in test [11]; 10.7 µM (active) in test [12]; 1.29 µM (active) in test [14]. In test [17], the AC50 was 1.4 µM (active). Moreover, the molecule was classed as inactive in test [13], in test [15] and in test [16].
Consider `Cc1cccc([N+](=O)[O-])c1`, for which the molecule was called inactive in test [1], in test [2], in test [3], in [4], in test [5] and in test [6]. The molecule was classed as inactive in test [8], in test [9], in test [10], in [11], in [12] and in test [13]. Moreover, the molecule was classed as inactive in test [14], in [15], in [16] and in test [17]. In [7], the AC50 is 50 µM (active).

The record behind these values is PubChem BioAssay (EPA / NIEHS).
